The values below come from PubChem BioAssay (NCATS).

Each structure is given as a SMILES string. Results filed as inconclusive are left out. Entries that show only a call come without a potency. The source made the active and inactive calls. Calls follow the shape of the dose curve; as a rule, active = well fitted curve in the direction sought with a large enough effect; inconclusive = small, poorly fitted or top-dose-only effect, or another doubt; inactive = no such curve, though single readings can be large; an effect the other way counts as inactive or inconclusive.

Experiment [1] is described as follows: Confirmatory screen GU Rhodamine qHTS for Zika virus inhibitors qHTS (AID 1347157). Also: potency is read from the fitted curve at half-maximal effect; nearly all actives have a fitted effect of over 70% in size. The gist of the method:
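Compounds, tested up to 114 microM, were incubated for 15 minutes with 25 nM unlinked NS2B-NS3 protease at pH 8.0. Cleavage of 1.5 microM Rhodamine110 substrate was then followed by fluorescence for 15 minutes.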
(In general: Quantitative high-throughput screening tests each substance at several concentrations.)

Experiment [2] is described as follows: Confirmatory screen NINDS Rhodamine qHTS for Zika virus inhibitors (AID 1347161). Also: potency is read from the fitted curve at half-maximal effect; nearly all actives have a fitted effect of over 60% in size. The gist of the method:
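Enzyme (25 nM, linked NS2B-NS3) was preincubated 15 min with compound in 10 mM Tris-HCl pH 8.0, 0.01% Tween 20. Rhodamine110 substrate (1.5 microM) was then added and fluorescence read at start and after 15 min.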

In experiment [3] the target is Luciferin 4-monooxygenase (Photinus pyralis) (UniProt P08659). The experiment can be described thus: Biochemical firefly luciferase enzyme assay for NPC (AID 624030).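 Also: purified P. pyralis luciferase at 10 nM with luciferin and ATP substrate; series mostly up to about 59 µM; nearly all actives have a fitted effect of over 70% in size.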 The gist of the method: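 Purified P. pyralis luciferase at 10 nM in 50 mM Tris Acetate (final), luminescence read within 5 minutes of enzyme addition to compounds. Activity normalised to PTC124 versus DMSO; concentration-response curves classed by r2, magnitude and activity.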
Chain of Luciferin 4-monooxygenase (Photinus pyralis) (P08659 whole entry, looked up): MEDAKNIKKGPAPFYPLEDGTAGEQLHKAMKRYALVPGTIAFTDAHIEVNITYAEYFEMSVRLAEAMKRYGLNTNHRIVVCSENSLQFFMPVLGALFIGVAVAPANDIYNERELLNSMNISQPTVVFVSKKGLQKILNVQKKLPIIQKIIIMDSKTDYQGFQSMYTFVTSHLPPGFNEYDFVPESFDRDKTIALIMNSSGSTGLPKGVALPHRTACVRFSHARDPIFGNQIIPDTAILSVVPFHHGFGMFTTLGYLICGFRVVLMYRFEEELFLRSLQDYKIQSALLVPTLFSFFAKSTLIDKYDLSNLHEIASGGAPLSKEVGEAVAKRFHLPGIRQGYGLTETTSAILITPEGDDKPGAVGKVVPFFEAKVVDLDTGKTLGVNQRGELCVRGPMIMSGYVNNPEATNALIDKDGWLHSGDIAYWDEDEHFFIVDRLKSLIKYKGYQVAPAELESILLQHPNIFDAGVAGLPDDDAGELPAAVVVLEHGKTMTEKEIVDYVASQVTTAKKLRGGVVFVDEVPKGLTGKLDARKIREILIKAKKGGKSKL

Experiment [4] can be described thus: NCATS anti-infectives library activity on HEK293 viability as a counter-qHTS vs the C. elegans viability qHTS (AID 1745854). In a few lines: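 Compounds were acoustically plated (several concentrations, 1:5, final up to 41.7 uM), then 1500 HEK293 cells added per well and incubated 24 hr at 37C, 5% CO2. CellTiter-Glo was added and luminescence read after 10 min.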

Turning to `CNc1ccc2oc(C[C@H]3O[C@@]4(CC[C@H]3C)O[C@H](C(C)C(=O)c3ccc[nH]3)[C@H](C)C[C@H]4C)nc2c1C(=O)O` (some centres undefined), the Potency in experiment [1] was 13.9 µM (active); in experiment [2] it was 31.2 µM (active).

For the molecule `O=C(CC1NCCC[C@H]1O)Cn1cnc2cc(Br)c(Cl)cc2c1=O` (some centres undefined), the Potency result in experiment [3] is “inactive”. As for `CN1Cc2c(ccc3c2OCO3)[C@@H]2[C@H]1c1cc3c(cc1C[C@@H]2O)OCO3`, the Potency result in experiment [4] is “inactive”.
